Source: PubChem BioAssay AID1851 (National Center for Advancing Translational Sciences (NCATS), 2009)
In all, about 16,000 compounds went through this assay and about 2,600 (16%) were called active. Another 20% or so got no clear call; they are omitted. The call rests on the fitted dose curve; in most records, active means well fitted curve in the direction sought with a large enough effect; inconclusive means small, poorly fitted or top-dose-only effect, or effect the other way; inactive means no such curve, though single readings can be large or run the other way. Not all results are given here. Some structures have more than one record in an assay (separate samples or runs), and their calls can disagree.

molecular target: Cytochrome P450 2D6 (Homo sapiens) (UniProt P10635); assay: Cytochrome panel assay with activity outcomes; details: recombinant CYP, pro-luciferin dealkylation, luminescence, p450-cyp2d6; series mostly up to 57.1 µM
Sequence (P10635 whole entry, looked up): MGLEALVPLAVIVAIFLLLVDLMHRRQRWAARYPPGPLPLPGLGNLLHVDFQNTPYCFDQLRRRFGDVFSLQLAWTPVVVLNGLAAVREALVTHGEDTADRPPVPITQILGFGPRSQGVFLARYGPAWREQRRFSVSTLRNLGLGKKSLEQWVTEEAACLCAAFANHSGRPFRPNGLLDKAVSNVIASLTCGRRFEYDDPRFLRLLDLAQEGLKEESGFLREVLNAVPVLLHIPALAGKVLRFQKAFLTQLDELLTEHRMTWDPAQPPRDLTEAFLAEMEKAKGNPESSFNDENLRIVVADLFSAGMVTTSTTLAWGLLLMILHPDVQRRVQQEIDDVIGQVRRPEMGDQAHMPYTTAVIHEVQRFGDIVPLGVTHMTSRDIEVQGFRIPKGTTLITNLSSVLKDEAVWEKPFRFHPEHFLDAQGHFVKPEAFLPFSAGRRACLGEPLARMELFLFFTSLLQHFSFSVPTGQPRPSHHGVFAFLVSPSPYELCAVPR
On the % scale 0 is the no-effect control and ±100 the full control effect.

| Structure (SMILES) | AC50 | activity, negative = inhibition |
| --- | --- | --- |
| Cc1cccc(N(C)C(=S)Oc2ccc3ccccc3c2)c1 | inactive | – |
| COc1ccccc1CNc1ccnc(-c2ccccc2OC)n1 | 1.58 µM (active) | – |
| Cc1sc2ncn(CC(=O)NCCCC(=O)N3CCN(c4ncccn4)CC3)c(=O)c2c1C | inactive | – |
| CNc1ncnc2ccc(-c3ccccc3CN(C)C)cc12 | 10 µM (active) | – |
| CC(C)C1NC(=S)N(Cc2ccccc2)C1=O (configuration not stated) | inactive | – |
| O=C(c1ccncc1)N1CCC2(CC1)CCN(c1ccccc1)CC2 | inactive | – |
| COc1ccc2[nH]cc(CCNc3nc(-c4ccoc4)nc4ccccc34)c2c1 | 12.6 µM (active) | – |
| COc1ccc(N2C(=O)CC(S/C(N)=N/N=C(\C)c3cccs3)C2=O)cc1 (configuration not stated) | inactive | – |
| C#C[C@@]1(O)CC[C@@H]2[C@@H]3CCC4=CC(=O)CC[C@@H]4[C@H]3CC[C@]21CC | – | -0.799% [at 25.6 µM] (inactive) |
| CC(C)CC(=O)N1CCC(O)(CS(=O)(=O)Cc2ccc(Cl)cc2)CC1 | inactive | – |
| O=C(NOC(=O)c1cc(Br)ccc1Cl)c1cccs1 | inactive | – |
| C[C@@H](C(=O)NCc1ccc(S(C)(=O)=O)cc1)[C@H]1C[C@]1(C)[C@H](NC(=O)OCc1ccccc1)c1ccccc1 | 0.398 µM (active) | – |
| CN(Cc1ccccc1)S(=O)(=O)c1ccc(OCC(=O)N2CCOCC2)cc1 | inactive | – |
| Cc1ccc(S(=O)(=O)N2CCN(S(C)(=O)=O)C2)cc1 | inactive | – |
| COc1cccc(NC(=O)CSc2nnc(CN3CCOCC3)n2C)c1 | inactive | – |
| N[C@@H](Cc1cnc[nH]1)C(=O)O | inactive | – |
| COc1ccccc1OC[C@H](O)COC(N)=O | inactive | – |
| CCn1c(SCC(=O)c2ccc3ccccc3c2)nnc1-c1cccs1 | 14.1 µM (active) | – |
| COc1ccccc1C(OC(=O)c1cccs1)C(=O)NCC1CCCO1 (configuration not stated) | inactive | – |
| COCCn1c(=O)c(-c2cccc(C#N)c2)nc2cnc(N3CCNCC3)nc21 | inactive | – |
| CCCC[C@@H]1C[C@H]1C(NC(=O)c1cccs1)c1ccccc1C(F)(F)F (some centres not stated) | inactive | – |
| Cc1cccc(OCC(=O)N2CCC(N3CCCCCC3)CC2)c1 | 4.47 µM (active) | – |
| CCOc1cc(/C=C2\CCC/C(=C\c3cc(Cl)c(O)c(OCC)c3)C2=O)cc(Cl)c1O | inactive | – |

| Structure (SMILES) | AC50 | activity, negative = inhibition |
| --- | --- | --- |
| COc1ccc2oc(C(=O)c3ccccc3)c(N)c2c1 | inactive | – |
| O=C(Cc1ccccc1)NCCSCc1ccc(Cl)cc1 | 3.16 µM (active) | – |
| CN1c2ccccc2C(O)=C(C(=O)Nc2ccccc2)S1(=O)=O | inactive | – |
| Cc1cccc(-c2n[nH]c([N+](=O)[O-])n2)c1 | inactive | – |
| O=C(NCCCCc1ccccc1)C1CC(c2ccccc2[N+](=O)[O-])=NO1 (configuration not stated) | 0.1 µM (active) | – |
| O=C(c1cccc(F)c1)N1CCC2(CC1)CCN(C(c1ccccc1)c1ccccc1)CC2 | 3.16 µM (active) | – |
| O=C(OC1CCN(c2ccc([N+](=O)[O-])cc2)CC1)c1ccccc1 | inactive | – |
| O=C(O)c1c[nH]c2cc(OCc3ccccc3)ccc2c1=O | – | 4.69% [at 11.4 µM] (inactive) |
| COc1ccccc1-c1nnc(SCc2nc3ccccc3s2)n1C | inactive | – |
| COc1cccc(C(c2c(C)[nH]n(-c3ccccc3)c2=O)c2c(C)[nH]n(-c3ccccc3)c2=O)c1O | inactive | – |
| Cc1ccccc1OCC(=O)Nc1sc(C(=O)Nc2cccc(C)c2C)c(C)c1C#N | inactive | – |
| COC(=O)c1cc(OC)c(OC)cc1NC(=S)N1CCCCC1 | inactive | – |
| COc1ccc(C(NC(=O)c2ccc(-c3ccccc3)cc2)c2ccccc2)cc1 (configuration not stated) | inactive | – |
| CC(C)(C)S(=O)(=O)c1cnc2c(-c3ccc(F)cc3)cnn2c1N | inactive | – |
| O=C(c1cc(C(F)(F)F)cc(C(F)(F)F)c1)N1CCC[C@@]2(CCN(Cc3ccccc3)C2)C1 | 10 µM (active) | – |
| CN1CCN(c2ncc3nc(CCc4ccccc4)c(=O)n(Cc4ccc(F)cc4)c3n2)CC1 | inactive | – |
| c1ccc(-c2nc(N3CCCCCC3)nc(-n3ccnc3)n2)cc1 | 14.1 µM (active) | – |
| CN[C@H]1[C@@H](O[C@@H]2[C@H](O[C@@H]3[C@@H](O)[C@@H](O)[C@@H](N=C(N)N)[C@@H](O)[C@@H]3N=C(N)N)O[C@H](C)[C@@]2(O)C=O)O[C@@H](CO)[C@@H](O)[C@H]1O | – | 1.07% [at 25.6 µM] (inactive) |
| COC(=O)[C@@]1(Cc2ccc(F)cc2)[C@H]2c3cc(C(=O)N4CCCC4)n(Cc4ccc(S(C)(=O)=O)cc4)c3C[C@H]2CN1C(=O)c1ccccc1 | inactive | – |
| CN(C)[C@@H]1C(=O)C(C(N)=O)=C(O)[C@]2(O)C(=O)C3=C(O)c4c(O)ccc(Cl)c4[C@H](O)[C@H]3C[C@@H]12 | inactive | – |
| C[C@@H](C(=O)NCCc1c[nH]c2ccccc12)[C@H]1C[C@]1(C)[C@H](NC(=O)OCc1ccccc1)c1ccccc1 | 2 µM (active) | – |
| COc1ccc(O[C@H]2C=C[C@@H](c3ccccc3)O[C@H]2COC(=O)CC/C(C)=N/O[C@@H]2O[C@H](COC(C)=O)[C@H](OC(C)=O)[C@H](OC(C)=O)[C@H]2OC(C)=O)cc1 | 3.16 µM (active) | – |
| CCCc1cc(=O)oc2cc(OCc3nn[nH]n3)ccc12 | inactive | – |

| Structure (SMILES) | AC50 | activity, negative = inhibition |
| --- | --- | --- |
| Cc1ccc(C(=O)N(CN2CCCC2=O)c2ccccc2)cc1C | inactive | – |
| Cc1ccc(C(C(=O)NCc2ccco2)N(C(=O)CNC(=O)c2cccs2)c2ccc(C)cc2)cc1 (configuration not stated) | inactive | – |
| CCc1c(C(=O)O)[nH]c2ccc(Br)cc12 | inactive | – |
| CCOCCCNC(=O)C1CCN(S(=O)(=O)N2CC(C)CC(C)C2)CC1 (configuration not stated) | inactive | – |
| COc1ccc2[nH]c(=O)c(CN(CCO)C(=O)c3cccs3)cc2c1 | inactive | – |
| [Cu].[O-]/N=C1/C(=[OH+])Nc2ccccc21.[O-]Nc1c(O)[nH]c2ccccc12 | – | -7.87% [at 11.4 µM] (inactive) |
| CC(=O)c1cn(CCCCCCCCCCn2cc(C(C)=O)c(=O)[nH]c2=O)c(=O)[nH]c1=O | inactive | – |
| COc1ccc(CNCCc2ccccc2)cc1OCC(N)=O | 0.398 µM (active) | – |
| Cc1ccc(NC(=O)C2CC(=O)n3c(nc4ccccc43)N2)cc1 (configuration not stated) | inactive | – |
| C=C1C(=O)O[C@@H]2[C@H]3O[C@]3(C)CCC=C(C)CC[C@@H]12 | inactive | – |
| COC(=O)c1cc2n(n1)CCN(Cc1ccccc1F)C2=O | inactive | – |
| COc1ccc([C@@H]2Sc3ccccc3N(CCN(C)C)C(=O)[C@@H]2OC(C)=O)cc1 | inactive | – |
| Cc1nc2ccccc2nc1SCC(=O)N1CCC(C)CC1 | inactive | – |
| C[C@@H](C(=O)O)c1ccc(C(=O)c2cccs2)cc1 | – | -5.01% [at 25.6 µM] (inactive) |
| C[C@H](NC(=O)/C(C#N)=C/c1ccc(O)c(O)c1)c1ccccc1 | inactive | – |
| O=C(COc1cccc2ccccc12)N1c2ccccc2CCc2ccccc21 | inactive | – |
| CCCC[C@@H]1CN2[C@H](c3ccc(Br)cc3)[C@@H](C)CC[C@H]2C(=O)O1 | – | -5.55% [at 11.4 µM] (inactive) |
| Cc1ccc(S(=O)(=O)/N=C(/Nc2c(C)n(C)n(-c3ccccc3)c2=O)c2ccc(Cl)cc2)cc1 | inactive | – |
| CCOc1cc(C)c(S(=O)(=O)Nc2ccc3cn[nH]c3c2)cc1C | 0.631 µM (active) | – |
| Cc1ccc(C(=O)Nc2ccc3nccnc3c2)cc1 | inactive | – |
| C#CCCCO/N=C1/C[C@@H](O)[C@@H](O)[C@@H]2[C@@H]3C(=O)N(Cc4ccccc4)C(=O)[C@H]3CC[C@H]12 | – | 15.7% [at 11.4 µM] (inactive) |
| Cc1noc(C)c1-c1cncnc1NC1CC1 | inactive | – |
| COCCNC(=O)/C(C#N)=C/c1ccc(-c2ccc(OC)cc2[N+](=O)[O-])o1 | inactive | – |

| Structure (SMILES) | AC50 | activity, negative = inhibition |
| --- | --- | --- |
| O=S(=O)(C[C@H](O)C(Cl)(Cl)Cl)NNc1ccccc1 | – | 17.4% [at 11.4 µM] (inactive) |
| CCOC(=O)N/N=C1/C[C@@H](O)[C@@H](O)[C@@H]2[C@@H]3C(=O)N(C(C)(C)C)C(=O)[C@H]3CC[C@@H]12 | – | -10.6% [at 11.4 µM] (inactive) |
| Cc1ccc(S(=O)(=O)c2c(C)nn(C(C)(C)C)c2OC(=O)c2cccs2)cc1 | inactive | – |
| COc1ccc(C2C(C#N)=C(N)OC3=C2C(=O)CC(C)(C)C3)c([N+](=O)[O-])c1OC (configuration not stated) | inactive | – |
| CC(c1ccccc1C(O)c1ccccc1)N(C)C (configuration not stated) | inactive | – |
| Cc1cccc(NC(=S)N/N=C/c2ccc([N+](=O)[O-])s2)c1 | inactive | – |
| COCCCNC(=O)C1CC(=O)N(Cc2ccc(OC)cc2)C1 (configuration not stated) | inactive | – |
| O=C(Cn1ccc2ccccc2c1=O)N1CCN(c2cccc(Cl)c2)CC1 | inactive | – |
| CCOc1ccc(/C=C2\C(=O)c3ccccc3OC2c2ccccc2)cc1 (configuration not stated) | inactive | – |
| COc1ccc(CNC(=O)C2CSC(=O)C2)cc1 (configuration not stated) | inactive | – |
| c1ccc2c[n+](Cc3ccnc4ccccc34)ccc2c1 | 3.16 µM (active) | – |
| O=c1c(-c2ccccc2)nc2cnc(Oc3cccc(Cl)c3)nc2n1C1CC1 | inactive | – |
| COc1ccc(N2CCN(CCNC(=O)C3CCN(S(=O)(=O)c4cccs4)CC3)CC2)cc1 | inactive | – |
| N=C(N)SCc1cccc(-c2nc3ccccc3c(=O)o2)c1 | – | 6.52% [at 11.4 µM] (inactive) |
| CC(C)(C)c1ccc(C2CC2C(=O)N/N=C\c2cc3ccccc3nc2Cl)cc1 (configuration not stated) | inactive | – |
| O=C(O)Cc1cc(I)c(Oc2ccc(O)c(I)c2)c(I)c1 | – | 0.86% [at 25.6 µM] (inactive) |
| COCC(=O)Oc1c(S(=O)(=O)c2ccc(C)cc2)c(C)nn1-c1ccccc1 | inactive | – |
| COc1ccc(Oc2c(C=O)c3ccccc3n2C)cc1 | inactive | – |
| COc1cccc(Cn2nnc3c(=O)[nH]c(C4CCCN(C(=O)c5ccccc5Cl)C4)nc32)c1 (configuration not stated) | 15.8 µM (active) | – |
| O=C1c2ccccc2C(=O)N1CCSC(=S)N1CCOCC1 | inactive | – |
| CC1(C)S[C@@H]2[C@H](NC(=O)[C@@H](N)c3ccc(O)cc3)C(=O)N2[C@H]1C(=O)O | inactive | – |
| COc1ccc(C(=O)N2CCC[C@@]3(CCN(Cc4ccccc4)C3)C2)cc1 | 7.94 µM (active) | – |
| CC(C)N(CCC(=O)c1ccc2ccccc2c1)Cc1ccccc1 | 2 µM (active) and inactive | – |
